From PubChem BioAssay AID430 (Sanford-Burnham Center for Chemical Genomics, 2006)
The whole screen tested about 63,000 compounds, of which about 1,100 (1.7%) were called active. No stated cut-off is given here; in the data, active means cytotoxicity above about 50%; inactive means the rest. The entries come from a sample that favours actives as a whole. Potency and affinity values are given separately.

assay: cytotoxicity in HPDE-C7 cells, cell-based, fluorescence, HTS (AID 430); conditions: HPDE-C7 pancreatic duct cells viability, at 10 µM, stronger effect = higher value;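 further: cells exposed to compound for 48 hours before viability readout; 0% = vehicle and 100% = reference cytotoxic drug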

SMILES	cytotoxicity
CN1CCN(c2nc(Nc3cccc(C(F)(F)F)c3)nc(N3CCOCC3)n2)CC1	65.4% (active)
CCOc1ccccc1NC(=O)CN(c1ccc(C)cc1)S(=O)(=O)c1c(C)noc1C	-19.7% (inactive)
CCSc1nnc(NC(=O)CSc2nnc(Cc3cccn3C)n2-c2ccc(C)cc2)s1	39.6% (inactive)
Cc1nnc(SCC(=O)Nc2ncc(Cc3ccc(F)cc3)s2)n1N	-7.7% (inactive)
CCn1c2ccccc2c2cc(NC(=O)c3ccco3)ccc21	57.2% (active)
O=C(Nc1cccc2cccnc12)c1ccc(Br)o1	5.6% (inactive)
Cc1cc(C(=O)COC(=O)C2=COCCO2)c(C)n1-c1ccc2c(c1)OCO2	-7.4% (inactive)
Cc1ccc(C(=O)C2=C(O)C(=O)N(CCCN3CCOCC3)C23C(=O)N(C)c2ccccc23)o1 (stereo unspecified)	-20.1% (inactive)
CSc1nc(N2CCN(CCO)CC2)c2sc3nc(-c4ccco4)c4c(c3c2n1)CCC4	-8.6% (inactive)
Cc1ccc(-n2nnc3c(=O)n(Cc4ccccc4C)cnc32)cc1	0.5% (inactive)
Cc1ccc(-c2noc(COc3ccccc3C)n2)cc1	-19.6% (inactive)
COc1ccc(NC(=O)CSc2nnc(-c3ccccn3)n2N)cc1	-17.7% (inactive)
O=C(CCC1CCCC1)N1CCN(C(=O)COc2ccccc2)CC1	8.2% (inactive)
Cc1cc(Cl)ccc1OCc1nc(-c2ccc(O)cc2)n[nH]1	77.3% (active)
O=C(c1cc(-c2cccs2)on1)N1CCc2ccccc2C1	2.3% (inactive)
C=CCn1c(SCC(=O)N2CCOCC2)nc2sc3c(c2c1=O)CCCC3	-1.2% (inactive)
CCOC(=O)c1[nH]c(C)c(C(=O)NCc2ccc(C)cc2)c1C	-17.6% (inactive)
Cc1cccc(N=c2oc3cc(O)ccc3cc2C(N)=O)c1	59.6% (active)
CCCN(S(=O)(=O)c1ccc(OCC)cc1)S(=O)(=O)c1cccs1	-20.2% (inactive)
CCOC(=O)c1ccc(NC(=O)CCc2nc(-c3ccc(Cl)cc3)no2)cc1	-3.7% (inactive)
Cc1cc(NCCCN2CCOCC2)n2ncc(-c3ccc(Cl)cc3)c2n1	11.9% (inactive)
Brc1cnn(-c2nc(N3CCOCC3)nc(N3CCOCC3)n2)c1	5.8% (inactive)

SMILES	cytotoxicity
CC(=O)C1=C(C)N=c2s/c(=C/c3ccc4c(c3)OCO4)c(=O)n2C1c1ccc(N(C)C)cc1 (stereo unspecified)	-3.5% (inactive)
CC(=O)NC(Cc1c[nH]c2ccccc12)C(=O)N1CCc2ccccc2C1 (stereo unspecified)	4.8% (inactive)
O=C(Cc1cccs1)Nc1nc(-c2ccccc2)cs1	-35.2% (inactive)
O=C1CC(c2ccco2)CC(O)=C1C=NCCN1CCNCC1 (stereo unspecified)	-17.7% (inactive)
COC(=O)/C(=C1/Oc2cc(C)oc(=O)c2S1)C(F)(F)F	76.7% (active)
Cc1ccccc1-n1nc2c(c1NC(=O)COc1ccc(Cl)cc1)CS(=O)C2 (stereo unspecified)	10% (inactive)
O=C(Nc1ccccc1N1CCCC1)c1ccco1	3.9% (inactive)
CCC(CC)C(=O)Nc1cc(=O)n(C)c(=O)n1C	-10.5% (inactive)
Nc1ccc(-c2nc3ccccc3[nH]2)cc1	-5.6% (inactive)
COc1cccc2c1C(=O)c1c(O)c3c(c(O)c1C2=O)C[C@@](O)(C(=O)CO)C[C@@H]3O[C@H]1C[C@H](N)[C@H](O)[C@H](C)O1	102% (active)
Cc1ccc(SCc2[nH]nc3c2C(c2ccc(C)o2)C(C#N)=C(N)O3)cc1 (stereo unspecified)	44.5% (inactive)
Cc1nc2ccc(S(=O)(=O)NCC(=O)N3CCC(C)CC3)cc2s1	-1% (inactive)
COCCn1c(SCC(=O)N2CCCc3ccccc32)nnc1-c1ccco1	-4.5% (inactive)
O=C(Nc1ncccc1Cl)c1cccc(F)c1	62.6% (active)
Cc1ccc(NC(=O)c2ccc(OC(=O)c3ccco3)cc2)cc1	-5.6% (inactive)
COc1nc(Oc2ccc(C(=O)OCC(N)=O)cc2)nc(N(C)C)n1	3.8% (inactive)
COc1ccccc1Cn1c(=O)c2ccccc2n2c(SCC(=O)N3CCCCC3)nnc12	-4.5% (inactive)
CCc1cc2c3c(c(=O)oc2cc1OC)CCCC3	0% (inactive)
N#CC1=C(N)Oc2cc(O)ccc2C1c1ccncc1 (stereo unspecified)	3% (inactive)
Cc1cc2n(n1)C(c1ccccc1)Nc1ccccc1-2 (stereo unspecified)	-1.8% (inactive)
COCc1nnc(NC(=O)c2ccc(S(=O)(=O)N(C)C3CCCCC3)cc2)o1	47.9% (inactive)
COc1ccc(CNC(=O)c2csnn2)cc1	-14.5% (inactive)

SMILES	cytotoxicity
Cc1[nH]nc(-c2ccc(O)cc2O)c1-c1ccc(Cl)cc1	60.1% (active)
COc1ccccc1-n1c(=O)[nH]c2c(C(N)=O)nc(-c3cccnc3)nc21	20.4% (inactive)
COc1ccc(S(=O)(=O)NCCSc2ccc(C)cc2)cc1OC	12.8% (inactive)
O=C(OCc1cc2ccccc2[nH]c1=O)c1ccco1	20.9% (inactive)
O=C(CN1CCN(c2ccccc2)CC1)Nc1cccc(C(F)(F)F)c1	-4.7% (inactive)
CCc1cccc(Nc2cc(C)nc3ncnn23)c1	-0.8% (inactive)
COC(=O)c1sc(NC(=O)COc2ccccc2OC)nc1C	-3% (inactive)
CCOC(=O)c1sc(NC(=O)CSc2nnnn2-c2ccccc2)nc1C	-4.9% (inactive)
CCOC(=O)c1cccc(S(=O)(=O)N(CCO)Cc2cc3cc(OC)c(OC)cc3[nH]c2=O)c1	-19.4% (inactive)
COC(=O)c1ccc(Oc2c(C)oc3c(CN4CCN(C)CC4)c(O)ccc3c2=O)cc1	-9.6% (inactive)
CC1CN(c2nc3ccccc3nc2C(C#N)C(=O)NC2CCCCC2)CC(C)O1 (stereo unspecified)	-15.5% (inactive)
COC(=O)c1[nH]c2c(c1C)C(=O)CC(c1ccccc1)C2 (stereo unspecified)	45.6% (inactive)
CC(C)OCCCNc1ncnc2c1cnn2-c1ccccc1	26.6% (inactive)
Cc1oc(-c2ccc(F)cc2)cc1-c1nn2c(-c3ccco3)nnc2s1	-18% (inactive)
CCNC(=O)C1CC(=O)N(Cc2ccc3c(c2)OCO3)C(=Nc2ccc(F)cc2)S1 (stereo unspecified)	50.6% (active)
CCCCN(C(=O)NC(=O)Nc1c(C)cc(C)cc1C)S(C)(=O)=O	4.6% (inactive)
Cc1ccc(S(=O)(=O)Nc2ccc(NC(=O)CN3CCCCC3)cc2)cc1	-3% (inactive)
O=C(Nc1nnc(CC2=CCCCC2)s1)c1cccs1	0.5% (inactive)
O=C(Nc1c(C(=O)N2CCCCC2)cnn1-c1ccccc1)c1ccco1	-10.4% (inactive)
CC(C)c1[nH]nc2c1C(C(C)C)C(C#N)=C(N)O2 (stereo unspecified)	-24.3% (inactive)
COc1ccc(C(=O)N2CCc3cc(OC)c(OC)cc3C2)cc1OC	5.8% (inactive)
CC(C)Cn1c(=O)c(C(=O)Nc2cnccn2)c(O)c2ccccc21	29.3% (inactive)
